Test results as given in PubChem BioAssay (Tox21).
Records with an inconclusive call do not appear. The source made the active and inactive calls. Unless noted, the call rests on the fitted dose curve; in most records, active means well fitted curve in the direction sought with a large enough effect in the repeat runs; inconclusive means weak or mixed curves; inactive means no such curve, though single readings can be large; an effect the other way counts as inactive or inconclusive.

Assays:
[1] = molecular target: Thyrotropin receptor (Homo sapiens) (UniProt P16473); assay: qHTS assay to identify small molecule agonists of the thyroid stimulating hormone receptor (TSHR) signaling pathway (AID 1224843; calls by dose curve; further: nearly all actives have a fitted effect of over 45% in size)
In short: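 TSHR-HEK293 cells in agonist mode, 30 min room-temperature step, then cAMP measured by competitive HTRF (cAMP-d2 with anti-cAMP cryptate) after 1 h at room temperature. Tested at 15 concentrations in triplicate.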

[2] = qHTS assay to identify small molecule agonists of the hypoxia (HIF-1) signaling pathway - cell viability counter screen (AID 1224844; calls by dose curve; further: nearly all actives have a fitted effect of over 50% in size)
In short: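 Cells (HRE-bla ME-180, 2,000 per well) sat 5 hrs at 37C, got compound for 17 hrs, were read for CCF4-AM FRET, and were finally lysed with CellTiter-Glo for a 30 min room-temperature luminescence read.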

[3] = qHTS assay to identify small molecule agonists of H2AX (AID 1224845; active means well fitted activation curve with a large enough effect in the signal ratio in the repeat runs, not every such curve was filed as active; the % refers to the signal ratio)
In short: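 Wild-type CHO-K1 cells, plated overnight, exposed 3hr at 37C to 15 concentrations (0.76% DMSO final). Lysed, then HTRF anti-pH2AX (S139) cryptate and anti-H2AX-d2 antibodies, 24 hr room temperature; 665/620 nm emission read.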

[4] = qHTS assay to identify small molecule agonists of the hypoxia (HIF-1) signaling pathway (AID 1224846; active means well fitted activation curve with a large enough effect in the signal ratio in the repeat runs, not every such curve was filed as active; the % refers to the signal ratio)
In short: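 A low-serum medium (0.5% dialyzed FBS) holding 2,000 HRE-bla ME-180 cells per well is preincubated for 5 hrs, dosed with compounds by pintool, and kept a further 17 hrs at 37C, 5% CO2 before CCF4-AM FRET detection of beta-lactamase.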

[5] = qHTS assay to identify small molecule agonists of H2AX - cell viability counter screen (AID 1224847; calls by dose curve; further: top concentration of the series differs between compounds; nearly all actives have a fitted effect of over 30% in size)
In short: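 CHO-K1 wt, 1000 cells/well, o/n 37C; cpds 15 conc, 3 h 37C, 0.76% DMSO; CellTiter-Glo, 30 min RT, luminescence.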

[6] = qHTS RealTime-Glo MT Cell Viability Assay in HepG2 cells - 24 hour (AID 1224867); further: nearly all actives have a fitted effect of over 50% in size
In short: (§1)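 Luminescence read-out: viable HepG2 cells reduce a prosubstrate to a NanoLuc substrate, giving a signal proportional to live cell number. Reads taken at 0, 8, 16, 24, 32 and 40 h of compound exposure at 37 C.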

[7] = qHTS RealTime-Glo MT Cell Viability Assay in HEK293 cells - 32 hour (AID 1224868); further: top concentration of the series differs between compounds; nearly all actives have a fitted effect of over 50% in size
In short: (§2)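 Nonlytic real-time viability readout: viable cells convert prosubstrate to NanoLuc substrate, giving luminescence proportional to live cell number. HEK293, 600 cells/well, compound added after 5 h, continuous culture at 37 C.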

[8] = A CellTox Green Cytotoxicity Assay to monitor cytotoxicity in HEK293 cells - 0 hour (AID 1224869); further: nearly all actives have a fitted effect of over 50% in size
In short: (§3)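 Fluorescence intensity, read at 0, 8, 16, 24, 32 and 40 h of compound treatment, reflected dye binding to DNA of dead HEK293 cells; compounds (23 nL, DMSO) were added 5 h after plating cells with reagent.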

[9] = qHTS RealTime-Glo MT Cell Viability Assay in HepG2 cells - 40 hour (AID 1224870); further: nearly all actives have a fitted effect of over 50% in size
In short: (§4)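 HepG2 cells (600/well) mixed with RealTime-Glo MT reagent, settled 5 h at 37 C/5% CO2 before compound addition. Nonlytic NanoLuc luminescence from viable-cell prosubstrate reduction read repeatedly during 40 h treatment at 37 C.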

[10] = A CellTox Green Cytotoxicity Assay to monitor cytotoxicity in HEK293 cells - 40 hour (AID 1224871); further: nearly all actives have a fitted effect of over 45% in size
In short: as §3

[11] = qHTS RealTime-Glo MT Cell Viability Assay in HEK293 cells - 16 hour (AID 1224872)
In short: as §2

[12] = qHTS RealTime-Glo MT Cell Viability Assay in HepG2 cells - 8 hour (AID 1224873); further: nearly all actives have a fitted effect of over 55% in size
In short: as §4

[13] = qHTS RealTime-Glo MT Cell Viability Assay in HEK293 cells - 40 hour (AID 1224874); conditions: RealTime-Glo luminescence; max response: hits give low values; further: nearly all actives have a fitted effect of over 50% in size
In short: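 Viable HEK293 cells reduce a cell-permeant prosubstrate; the product diffuses out and is consumed by NanoLuc in the medium to give light. Compounds went in after a 5 h incubation and plates were read over the treatment course.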

[14] = A CellTox Green Cytotoxicity Assay to monitor cytotoxicity in HEK293 cells - 24 hour (AID 1224875); further: nearly all actives have a fitted effect of over 45% in size
In short: as §3

[15] = A CellTox Green Cytotoxicity Assay to monitor cytotoxicity in HepG2 cells - 16 hour (AID 1224876); further: nearly all actives have a fitted effect of over 45% in size
In short: (§5)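 Using 1536-well format, dye-containing HepG2 suspension was seeded, allowed 5 h at 37 C/5% CO2, dosed by pintool with compounds, positive and negative controls, and imaged for fluorescence across 40 h.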

[16] = qHTS RealTime-Glo MT Cell Viability Assay in HepG2 cells - 32 hour (AID 1224877); further: nearly all actives have a fitted effect of over 55% in size
In short: as §1

[17] = A CellTox Green Cytotoxicity Assay to monitor cytotoxicity in HepG2 cells - 24 hour (AID 1224878); further: nearly all actives have a fitted effect of over 45% in size
In short: as §5

[18] = A CellTox Green Cytotoxicity Assay to monitor cytotoxicity in HepG2 cells - 40 hour (AID 1224879); further: nearly all actives have a fitted effect of over 40% in size
In short: as §5

[19] = qHTS assay to identify small molecule antagonists of the estrogen related receptor (ERR) signaling pathway from Tox21 library (AID 1224848); further: nearly all actives have a fitted effect of over 50% in size
In short: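 ERR reporter cell line (from NTP) seeded 2,000 cells/well, rested 6 h at 37 C/5% CO2, then pin-dosed with compounds in DMSO. After 18 h at 37 C, ONE-Glo added; luminescence read after 30 min at room temperature.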

[20] = qHTS assay to identify small molecule agonists of the estrogen related receptor (ERR) signaling pathway from Tox21 library (AID 1224849; calls by dose curve; further: nearly all actives have a fitted effect of over 15% in size); conditions: ERR reporter cell line, ONE-Glo luciferase, 18 h; at 92.4 µM (top of the series) unless noted
In short: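 Screening used an NTP-provided ERR luciferase cell line. Compounds in DMSO were added 6 h after seeding and left 18 h at 37 C before a 30 min ONE-Glo step and luminescence reading.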
On the % scale 0 is the no-effect control and ±100 the full control effect.

Chain of Thyrotropin receptor (Homo sapiens) (P16473 whole entry, looked up): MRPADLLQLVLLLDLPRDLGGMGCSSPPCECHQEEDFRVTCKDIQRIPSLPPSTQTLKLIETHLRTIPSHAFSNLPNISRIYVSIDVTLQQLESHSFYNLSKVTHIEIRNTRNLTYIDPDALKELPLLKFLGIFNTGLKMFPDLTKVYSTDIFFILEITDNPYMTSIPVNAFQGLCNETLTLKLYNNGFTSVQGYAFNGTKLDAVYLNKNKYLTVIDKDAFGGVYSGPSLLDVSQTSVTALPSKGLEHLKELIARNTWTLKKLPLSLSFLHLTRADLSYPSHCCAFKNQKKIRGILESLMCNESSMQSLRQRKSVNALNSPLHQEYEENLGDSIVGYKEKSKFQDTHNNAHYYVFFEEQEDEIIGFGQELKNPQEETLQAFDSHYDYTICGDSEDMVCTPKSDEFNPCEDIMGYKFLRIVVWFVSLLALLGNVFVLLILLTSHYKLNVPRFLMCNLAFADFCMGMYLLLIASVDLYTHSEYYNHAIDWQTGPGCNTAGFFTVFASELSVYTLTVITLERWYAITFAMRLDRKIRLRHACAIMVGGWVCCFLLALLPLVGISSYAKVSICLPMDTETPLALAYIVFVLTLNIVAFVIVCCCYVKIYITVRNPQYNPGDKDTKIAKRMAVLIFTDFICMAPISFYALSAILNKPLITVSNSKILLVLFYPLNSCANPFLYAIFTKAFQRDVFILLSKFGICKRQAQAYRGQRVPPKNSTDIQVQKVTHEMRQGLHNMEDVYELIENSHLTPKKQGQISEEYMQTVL

CC(O)CCl (stereo not drawn)
inactive: Potency [1] | Potency [2] | outcome [3] | outcome [4] | Potency [5] | Potency [6] | Potency [7] | outcome [8] | Potency [9] | Potency [10] | Potency [11] | outcome [12] | max response [13] 1.35% | Potency [14] | Potency [15] | Potency [16] | Potency [17] | Potency [18]

COc1ccc(C=O)cc1O
inactive: Potency [1] | Potency [2] | outcome [3] | outcome [4] | Potency [5] | Potency [19] | Potency [6] | Potency [7] | outcome [8] | Potency [9] | Potency [10] | Potency [11] | max response [13] 0.952% | Potency [14] | Potency [15] | Potency [16] | Potency [17] | Potency [18]

CC(Cl)(Cl)Cl
inactive: Potency [1] | Potency [2] | outcome [3] | outcome [4] | Potency [5] | Potency [19] | activity change, positive = activation [20] 4% | Potency [6] | Potency [7] | outcome [8] | Potency [9] | Potency [10] | Potency [11] | outcome [12] | Potency [14] | Potency [16] | Potency [17] | Potency [18]

Cn1c(CCCC(=O)O)nc2cc(N(CCCl)CCCl)ccc21
inactive: Potency [1] | Potency [2] | outcome [3] | outcome [4] | Potency [5] | Potency [19] | Potency [6] | Potency [7] | outcome [8] | Potency [9] | Potency [10] | Potency [11] | outcome [12] | max response [13] 1.4% | Potency [14] | Potency [16] | Potency [17] | Potency [18]

COc1cccc(C=O)c1
inactive: Potency [1] | Potency [2] | outcome [3] | outcome [4] | Potency [5] | Potency [19] | Potency [6] | Potency [7] | outcome [8] | Potency [9] | Potency [10] | Potency [11] | outcome [12] | max response [13] -0.107% | Potency [14] | Potency [15] | Potency [16] | Potency [17] | Potency [18]

CC(=O)CN(CC(C)=O)N=O
inactive: Potency [1] | Potency [2] | outcome [3] | outcome [4] | Potency [5] | Potency [19] | Potency [6] | Potency [7] | outcome [8] | Potency [9] | Potency [10] | Potency [11] | outcome [12] | max response [13] 5.04% | Potency [14] | Potency [15] | Potency [16] | Potency [17] | Potency [18]

Cl/C=C/CCl
inactive: Potency [1] | Potency [2] | outcome [3] | outcome [4] | Potency [5] | Potency [19] | activity change, positive = activation [20] 5.39% | Potency [7] | outcome [8] | Potency [9] | Potency [10] | Potency [11] | max response [13] 7.85% | Potency [14] | Potency [15] | Potency [16] | Potency [17] | Potency [18]

CON(C)C(=O)Nc1ccc(Br)c(Cl)c1
inactive: Potency [1] | Potency [2] | outcome [3] | outcome [4] | Potency [5] | Potency [19] | activity change, positive = activation [20] 0.491% | Potency [6] | outcome [8] | Potency [9] | Potency [10] | outcome [12] | Potency [14] | Potency [15] | Potency [16] | Potency [17] | Potency [18]

Cc1ccc(S(=O)(=O)N[C@@H](CCCCN)C(=O)CCl)cc1
inactive: Potency [1] | Potency [2] | outcome [3] | outcome [4] | Potency [5] | Potency [19] | Potency [6] | Potency [7] | outcome [8] | Potency [9] | Potency [10] | Potency [11] | outcome [12] | max response [13] 2.57% | Potency [14] | Potency [15] | Potency [16] | Potency [17] | Potency [18]

CCC1(CC)C(=O)C=CNC1=O
inactive: Potency [1] | Potency [2] | outcome [3] | outcome [4] | Potency [5] | Potency [19] | activity change, positive = activation [20] 4.55% [at 42.5 µM] | Potency [6] | Potency [7] | outcome [8] | Potency [9] | Potency [10] | Potency [11] | outcome [12] | max response [13] 1.59% | Potency [14] | Potency [15] | Potency [16] | Potency [17] | Potency [18]

NC(=O)CS(=O)C(c1ccccc1)c1ccccc1 (stereo not drawn)
inactive: Potency [1] | Potency [2] | outcome [3] | outcome [4] | Potency [5] | Potency [19] | Potency [6] | Potency [7] | outcome [8] | Potency [9] | Potency [10] | Potency [14] | Potency [15] | Potency [16] | Potency [17] | Potency [18]

CCN(CC)CCOC(=O)C(O)(c1ccccc1)c1ccccc1
inactive: Potency [1] | Potency [2] | outcome [3] | outcome [4] | Potency [5] | Potency [19] | activity change, positive = activation [20] 2.32% [at 42.5 µM] | Potency [6] | Potency [7] | outcome [8] | Potency [9] | Potency [10] | Potency [11] | max response [13] -0.657% | Potency [14] | Potency [15] | Potency [16] | Potency [17] | Potency [18]

CCSC(=O)Cl
inactive: Potency [1] | Potency [2] | outcome [3] | outcome [4] | Potency [5] | Potency [19] | activity change, positive = activation [20] 13.4% | Potency [7] | outcome [8] | Potency [9] | Potency [10] | Potency [11] | Potency [14] | Potency [15] | Potency [17] | Potency [18]

CS(=O)(=O)c1ccc(C(=O)C2C(=O)CCCC2=O)c(Cl)c1COCC(F)(F)F
inactive: Potency [1] | Potency [2] | outcome [3] | outcome [4] | Potency [5] | Potency [19] | Potency [7] | outcome [8] | Potency [9] | Potency [10] | Potency [11] | outcome [12] | max response [13] 2.82% | Potency [14] | Potency [15] | Potency [16] | Potency [17] | Potency [18]
